Tested on: VDR:RXRa (NR concentration 270 nM, RXRa partner concentration 90 nM)
Assay: PBM binding z-score (relative to random genomic background probes); higher = stronger binding; sequences stand for … in GC…GCGATTGACAGCGTAGAATGAAGG
Experimental: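 Protein-binding microarray (Agilent 4x180K custom design, double-stranded 60-nt probes: 5' GC cap, 34-nt variable region, 24-nt constant primer region; full probe sequence given). Purified or IVT nuclear receptor:RXRα heterodimers (3:1 NR:RXRα, mostly 270:90 nM) or homodimers were incubated for 1 h in PBS with 2% milk and no ligand, then detected with Alexa488 antibodies. Fluorescence from o1-orientation probes (~5 replicates averaged) was converted to z-scores against 500 random hg19 background probes. Variable regions are seed direct-repeat (DR0–DR5) sites, all their single-nucleotide variants and half-site ablations.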

Sequence | PBM binding z-score
ATTAGCAGGCCAAGTTTGGGTCACTCAAACAAAG | 0.833
CCTGCCAGGTCATGGTCAGCTAATCTACAGTATG | 2.65
CAAACTAGGTCACGAAAGGTCAAAGGCGAATGAC | 6.79
ATATGTAGGTTATCGGCTCATTCAGTTTGCGCAT | 0.802
AATACAGGGTCACTAGGCCAGCGTAGGTACGAAT | 4.16
CCTAGCCGGCCAGGGTCACTCAAGCATTTCGCTT | 2.37
ACAGACAGGTGATGAAGGTAACTCTGGCTATCAT | 0.00307
CGTCAAGGTTCAAGGTAACGTAACAGAAAGCAGC | 3.05
TCTATTAATTGATTAGGGCAACCGAAACAGCGGA | 0.405
GTACCAAGGTGGATAGGTCGTTGATGAGTAGGCG | -0.168
CCTCGGAGGACAGAAGGTCTGAGCTGTCCGCTTT | -0.624
GGAACGAGGGCATTCAAGTTGATAGCATGGCGAT | 3.02
TAGCCTAGGTCATCGGCCAGTATACCACGCGAAC | 2.15
TCTTGTAGATCAACAGGAGGTTAACAAAGATCGA | 0.812
TCTTGAAGATCAAGCAGGTTAAGAAAGCCTGAGT | 0.401
CACACAGGGTCAGCTAGGCCAGAGTAGGGACGGC | 3.8
CCTACTGGGCCAAAAAGGTCATTGGTGCCGATAA | 5.2
TTACCAAGTTGAGCTGAGGTCGTTGATCCAACTC | 2.7
CCAGACTGGTGAGAAGGTAACTCAGCCTCGATTA | -0.455
ACTTACGGGTCAACGAGGTTATGGCACGCGTATA | 7.66

Sequence | PBM binding z-score
TCTAGTTGGTCAAAGGTCACATACTCGAAATGCG | 5.02
CCTCGGAGGACAACAGGAGGTCTGAGCTGCCAGA | -0.681
ACAGACAGGTGATGAAGGTCACTCAGGCTATCAT | 4.67
TTATATAGGTAAAGGTGAAAGTCGAACGATATGA | 1.07
CCTCGGAGGACAGAAGGTCAGGGCTGTCCGCTTT | 0.967
AGAACGTGGGCACGCTGAGTTGATAGCAGAGTAG | -0.467
CCTTACGGGTCACTCCACGTTATAGCATCGGAGT | 2.65
CTGACTGGGGCAAAGGTTACCATACTCAGTACGA | 2.07
CCGGACAGGTGAAAGGTAACTCAGTCTGGTACGC | 0.694
TCTCGGAGGACACGAAAGTTCAGAGCTCGACATC | 2.25
ATCGAAAGGTCGTGATGTGAGTATACAGAAAGGC | 2.98
ACAGACAGGTGAGTAAAGGTAACTCAGCTGGACG | -0.139
GCTAGTTGGTCAGTAAAAGTTCACACACCGGTCG | 2.55
CTCGAAAGGTCGTGCTCAGGCGAGTATACCAAAC | 2.96
GATGCAGGGTCAAGGCCAGAGTACGCGTATTGAT | 4.21
ACTCTTAGTTGAGACGAGGGCAACCGATAGGTTG | 0.492
TGTCAAAGTTCAAAGCTAACGTAAGTATCCACAC | 4.16
CATACAGGGTCTGCTAGGCCAGAGTAGGGACGGC | -0.426
CGAACTAGGTCAAGGACAGTGACTCTCCGCACGC | 1.19
CCTGCTAGGTCATGGTAAGCTAATCTACAGTATG | 1.49
